SW480 rereplic: A quantitative high throughput screen for small molecules that induce DNA re-replication in SW480 colon adenocarcinoma cells; SW480 DNA re-replication, Hoechst DNA content imaging, 48 h; Potency, µM (titrated, usually from 46.1 µM), most hits filed as activators; actives 1.8% (n = 340,000); AID 624297, 2012; also: nearly all actives have a fitted effect of over 55% in size
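Hoechst fluorescence of nuclei (405 nm excitation, 500-530 nm emission) measured by plate-scanning imager after 48 hr compound exposure at 37 C; re-replication scored as increased number of nuclei with elevated intensity.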
MCF10A rereplic: A quantitative high throughput screen for small molecules that induce DNA re-replication in MCF 10a normal breast cells; MCF 10A DNA re-replication, Hoechst nuclear intensity, 48 h; Potency, µM (titrated, usually from 46.1 µM), actives largely listed as activators; actives 2.9% (n = 350,000); AID 624296, 2012; also: nearly all actives have a fitted effect of over 50% in size
DRD3 agonist: qHTS of D3 Dopamine Receptor Agonist: qHTS; AID 652048, 2013; D(3) dopamine receptor (Homo sapiens), P35462; D3R DiscoveRx beta-arrestin cells, luminescence, 90 min; actives 0.58% (n = 410,000); max activation, %; in the data active = max activation above about 30%
Target sequence (P35462 whole entry, looked up): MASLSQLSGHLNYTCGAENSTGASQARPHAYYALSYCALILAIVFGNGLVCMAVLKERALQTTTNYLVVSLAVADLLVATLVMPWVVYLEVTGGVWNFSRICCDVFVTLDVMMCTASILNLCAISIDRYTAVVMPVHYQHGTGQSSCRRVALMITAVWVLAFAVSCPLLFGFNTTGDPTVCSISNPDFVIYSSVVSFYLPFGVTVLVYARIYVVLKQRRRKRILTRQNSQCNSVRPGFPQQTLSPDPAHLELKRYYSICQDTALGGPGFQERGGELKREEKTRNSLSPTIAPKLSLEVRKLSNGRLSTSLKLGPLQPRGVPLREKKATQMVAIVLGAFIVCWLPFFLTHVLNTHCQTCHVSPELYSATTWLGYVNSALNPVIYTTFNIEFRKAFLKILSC
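Agonist-mode cell screen: cells plated at 1500/well and incubated overnight at 37 °C, then exposed to library compounds for 90 min at 37 °C. Detection reagent was added for 30–60 min at room temperature, and luminescence was read.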
KB-V1 cytotox: qHTS assay for MDR1-selective chemotherapeutics: Primary screen using the drug-selected MDR subline cells KB-V1; Potency, µM (top dose mostly 46.1 µM), most hits filed as cytotoxic; KB-V1 MDR cells viability, CellTiter-Glo, 72 h; actives 3.4% (n = 400,000); also: nearly all actives have a fitted effect of over 60% in size
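KB-V1, DMEM (no phenol red) + 10% FBS; cpd pin-transferred, titration series; 72 h, 37 degrees C; CellTiter-Glo, luminescence. Data normalized, curve-fit.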
D3 antag: qHTS of D3 Dopamine Receptor Antagonist: qHTS | D3R cells, DiscoveRx beta-arrestin luminescence, antagonist mode; stronger effect = lower value | max response, negative = inhibition, % | actives 2.5% (n = 360,000) | AID 652054, 2013; in the data active = max response below about -50%; inconclusive = no clear call, values can overlap the other calls
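Cells expressing the human receptor were seeded at 1500 cells/well, incubated overnight at 37 degrees C in 5% CO2, then exposed to library compounds with dopamine controls for 90 minutes at 37 degrees C before luminescent detection.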
KB-3-1 cytotox: qHTS assay for MDR1-selective chemotherapeutics: Primary screen using the parental adenocarcinoma cell KB-3-1 | Potency, µM (series often up to 46.1 µM), usual class: cytotoxic | KB-3-1 viability, CellTiter-Glo ATP luminescence, 72 h | actives 1.4% (n = 400,000); also: nearly all actives have a fitted effect of over 60% in size
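Here the drug-naive KB-3-1 line serves as comparator for MDR sub-line selectivity; cells received compound titrations, 72 h at 37 °C, then CellTiter-Glo readout.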
Numbers stand for hits; i = inactive; ? = inconclusive; nt = no result shown; ! = not active in a repeat; [ ] = another dose, or the depositor's remark. Sampled rows, rich in hits. Any-hit rate of the full collection: about 8.9%. Unless noted, calls follow the shape of the dose curve; as a rule, active = well fitted curve in the direction sought with a large enough effect; inconclusive = small, poorly fitted or top-dose-only effect, or another doubt; inactive = no such curve, though single readings can be large; an effect the other way counts as inactive or inconclusive.

SMILES	SW480 rereplic	MCF10A rereplic	DRD3 agonist	KB-V1 cytotox	D3 antag	KB-3-1 cytotox
CCOC(=O)c1cccc(NC(=O)CCS(=O)(=O)c2ccc3c(c2)CC(=O)N3C)c1	nt	nt	i	?	nt	i
CSCCC(NS(=O)(=O)c1ccc2c(c1)oc(=O)n2C)C(=O)NCc1ccc(F)cc1 (stereo not drawn)	nt	nt	i	i	nt	i
COCCNC(=O)c1onc(CSc2ccc(F)c(F)c2)c1C(=O)NCCOC	i	i	30	i	i	i
O=S1(=O)c2ccc(Br)cc2OC(COCc2ccccc2)CN1Cc1ccccc1 (stereo not drawn)	?	i	i	?	i	i
CN(C(=O)CSc1nc2ccccc2n1CC(=O)N(C)C1CCCCC1)c1ccccc1	nt	nt	i	i	nt	i
CCOCCC(=O)Nc1ccc2c(c1)c(=O)n(C)n2CC=C(C)C	nt	nt	i	i	i	3.7µM
COc1cc(C(=O)Oc2c(OC)cc(C(=S)N3CCOCC3)cc2OC)cc(OC)c1OC	i	i	i	i	i	i
O=[N+]([O-])c1cc(S(=O)(=O)Nc2ccccc2)ccc1N1CCN(c2ccccc2)CC1	?	?	i	?	?	i
Cc1ccc(C(=O)CN(CCC(=O)O)C(=O)c2ccncc2)cc1	i	i	31.4	?	i	i
CCOc1ccc(S(=O)(=O)Nc2cccc(C(=O)NCC(c3ccccc3)N(C)C)c2)cc1 (stereo not drawn)	i	i	i	?	-68	i
CNc1ccccc(C(=O)/C=C/c2ccccc2OC)c1=O	?	?	i	15µM	i	?
Cn1c(C(c2cc3ccccc3n2C)c2cc3ccccc3n2C)cc2ccccc21	nt	nt	nt	?	nt	18µM
O=C(O)c1ccc(O)c2ncccc12	nt	nt	nt	i	nt	i
CC(=O)c1ccc(OCCCC(=O)Nc2ccc(C)c(S(=O)(=O)N3CCCCC3)c2)cc1	?	i	i	?	i	i
Cc1ccc(NC2=CC(=O)C(=O)c3ccccc32)c(C)c1	i	i	i	?	i	?
CCN1CCN(Cc2c(O)ccc3c2O/C(=C\C=C\c2ccccc2)C3=O)CC1	?	?	i	?	?	16µM
O=c1c2sc3ccccc3c2n(Cc2cccc(C(F)(F)F)c2)c(=O)n1Cc1ccc(F)cc1	nt	nt	i	i	nt	i
COc1cc(Cl)c(C)cc1NC(=O)Cn1c2ncccc2c(=O)n1-c1ccccc1	nt	nt	i	nt	nt	nt
CC(C)c1ccc(NS(=O)(=O)c2ccc3[nH]cc(C(=O)N4CCCC4)c(=O)c3c2)cc1	nt	nt	i	i	nt	i
Cc1ccc(-c2nc3ccccc3n3nnnc23)cc1	i	i	i	?	i	i
O=C(CSc1n[nH]c(-c2ccc(Cl)cc2Cl)n1)Nc1ccccn1	i	i	i	16µM	i	i
CCOC(=O)c1c(C)[nH]c(C(=O)OCC(=O)Nc2ccccc2)c1C	i	i	i	i	i	i
N#Cc1c(C(F)(F)F)cc(-c2cccs2)nc1SCC(=O)O	i	i	i	i	i	i
Cc1ccc(NC(=O)NNC(=O)C2CC(c3cccnc3)=NO2)cc1 (stereo not drawn)	i	i	i	i	-61.6	i
Cc1ccc(-c2ccc(=O)n(Cc3cccc(Br)c3)n2)cc1	?	?	i	16µM	i	?
SMILES	SW480 rereplic	MCF10A rereplic	DRD3 agonist	KB-V1 cytotox	D3 antag	KB-3-1 cytotox
COc1ccc(N2C(c3cc(OC)cc(OC)c3)=Cc3ccccc3C2CC(C)=O)cc1 (stereo not drawn)	nt	nt	i	i	i	23µM
COc1ccc(/C=C2/SC(=S)N(c3ccc(S(=O)(=O)Nc4nccs4)cc3)C2=O)cc1	i	i	i	i	-54.4	i
O=C(Nc1ccccc1Cl)N1CCN(c2ccccn2)CC1	i	i	i	16µM	i	?
CC(C)NC(=O)C1CCN(C(=O)c2cc3sccc3n2Cc2ccc(F)cc2)CC1	i	i	i	6.5µM	?	18µM
CC(=O)Nc1cc(C(=O)N2CCc3ccccc3C2)ccc1Sc1ccc(Cl)cc1	i	23µM	i	i	i	i
COc1ccc(NC(=O)c2sc3nc(-c4cccnc4)ccc3c2N)cc1	14.6µM	?	i	i	i	i
O=C(CSc1n[nH]c(-c2ccccn2)n1)Nc1ccc(F)cc1	3.3µM	?	i	?	i	?
CCCn1c(=O)c2sccc2n2c(CCCC(=O)NCCc3ccc(Cl)cc3)nnc12	nt	nt	i	nt	nt	nt
COCCCNC(=O)c1ccc(Cn2c(=O)c3ccccc3n(Cc3ccccc3C)c2=O)cc1	i	i	i	?	i	?
Cc1ccc2oc3c(c(=O)c2c1)C(c1cccc(O)c1)N(Cc1ccccc1Cl)C3=O (stereo not drawn)	nt	nt	i	i	nt	i
COc1cccc(CN2CCN(S(=O)(=O)c3ccccc3)CC2)c1OC	i	i	i	i	i	i
CC(=O)N1N=C(c2cccc([N+](=O)[O-])c2)OC1(C)CC(=O)Nc1ccccc1 (stereo not drawn)	i	i	i	20.6µM	i	i
CC1CCCCN1S(=O)(=O)c1ccc(S(=O)(=O)N2CCCC2)cc1 (stereo not drawn)	i	i	i	i	i	i
CC(=O)N[C@@H](C=O)[C@@H](O)[C@H](O)[C@H](O)CO	nt	nt	i	nt	nt	nt
COC(=O)[C@@]12C[C@@H](CC(=O)N3CCCCC3)C(=O)N(Cc3cccc4ccccc34)C1=CCC(C)(C)C2	nt	nt	i	?	i	?
CCC(C(=O)N1CCN(c2ccccc2)CC1)n1nc(C)c2sc3ccccc3c2c1=O (stereo not drawn)	nt	nt	i	i	nt	i
O=C(NCc1cccnc1)/C(=C/c1ccc(-c2ccc(Cl)cc2)o1)S(=O)(=O)c1ccccc1	9.2µM	9.2µM	i	?	?	i
CCN1CCN(Cc2ccc(NC(=O)c3ccc(C)c(NC(=O)C(=O)c4c[nH]c5ccccc45)c3)cc2C(F)(F)F)CC1	?	23µM	i	?	-72!	?
O=C(NS(=O)(=O)c1ccc(NC(=O)C2CCCO2)cc1)c1ccccc1 (stereo not drawn)	i	i	i	i	i	i
CCC1CCCCN1C(=O)c1cc(COc2ccc(-n3cncn3)cc2)on1 (stereo not drawn)	i	i	i	13µM	i	18µM
O=C(NCC1CCCO1)C(=O)N/N=C/c1cc(Cl)ccc1O (stereo not drawn)	14.6µM	i	i	i	i	i
Cc1ccccc1-c1nc2c3ccccc3nc(=S)n2[nH]1	i	7.3µM	i	i	i	i
Cc1cc(NC(=O)C(C)SCC(=O)OCC(=O)N(Cc2ccccc2)C(C)(C)C)no1 (stereo not drawn)	i	i	i	i	i	i
CC1CCCN(C(=O)c2ccc([N+](=O)[O-])o2)C1 (stereo not drawn)	?	i	i	i	i	i
O=C(CCCOc1ccccc1)N1CCN(S(=O)(=O)c2ccccc2)CC1	i	i	i	i	i	i

Screening results as filed in PubChem BioAssay.
